In ChEMBL document CHEMBL3988442, “University of Dundee, Small-Polar-MMV Screening Library” (2021):
Screen size: about 48,000 compounds; about 13,000 (27%) showed an effect of 50% or more. The list shows a part of the results.

These compounds were tested on Wolbachia pipientis (assay: Anti-Wolbachia Cell-Based Screen). Conditions: 5 µM.
Type: functional
Design: scale not given: in the data most compounds retested in dose-response had high values
In the case of Cc1ccc(C(=O)NC(C)CN2CCCC2=O)c(=O)[nH]1 (centres undefined), the “Percent Effect” value is reported as -26.01%. In the case of CNc1cc(C2CCN2c2ncccn2)nc(C)n1 (centres undefined), the “Percent Effect” value is reported as 95.15%. In the case of O=C([C@H]1CCCO1)N1CC[C@H](O)[C@@H]1Cc1cccnc1, the “Percent Effect” value is reported as 104.4%. Cn1cnc2c1CCN(CCCOc1ccc(C#N)cc1)C2 was tested, and the “Percent Effect” value was -1.382%. With CN(c1cccnn1)[C@@H]1CC[C@@H]2CN(Cc3cccc(C(=O)O)c3)C[C@@H]21 the “Percent Effect” value was 111.9%. For CCn1cnnc1CNC(=O)N1CCOCC1, the “Percent Effect” value was -3.836%. With COc1ccnc(N2CCN(Cc3ncc(C(C)(C)C)o3)CC2)n1 the “Percent Effect” value was 7.68%. With CCOC(=O)CSc1ccc(-c2nc(CC)no2)cn1 the “Percent Effect” value was -9.081%. CCC(C)NC(=O)CCNC(=O)c1c[nH]cc1-c1cccc(OC)c1 (centres undefined) was tested, and the “Percent Effect” value was -21.59%. With Cc1cc(C)n(CC2CCCN2C(=O)c2ccc3[nH]nnc3c2)n1 (centres undefined) the “Percent Effect” value was -17%. CN(CCn1cccn1)S(=O)(=O)c1ccc(C#N)cc1 was tested, and the “Percent Effect” value was -4.99%. CC(=O)N1CCC(CCNC(C)c2cc(F)cc(F)c2)CC1 (centres undefined) was tested, and the “Percent Effect” value was -11.21%. CN(CC(N)=O)C(=O)c1cn(-c2ccc(Br)cc2)cn1 was tested, and the “Percent Effect” value was 8.695%. In the case of CC(C)NC(=O)CCC(=O)N1CCC(c2noc3cc(F)ccc23)CC1, the “Percent Effect” value is reported as 90.62%. For CC(=O)N1C[C@@H](F)[C@@H](OCc2nc3ccc(C#N)cc3[nH]2)C1, the “Percent Effect” value was -0.3332%. With CC(C)OC(=O)N1CCCCC1CCn1cccn1 (centres undefined) the “Percent Effect” value was 30.12%. For CCN1CCOC(CNCc2ccccc2OCC(=O)N(C)C)C1 (centres undefined), the “Percent Effect” value was -2.531%. With FC(F)(F)c1c[nH]c(C2CCN(c3ncccn3)CC2)n1 the “Percent Effect” value was -5.698%. For CN1CCN(c2ncnc3c2CCN(S(=O)(=O)C2CC2)CC3)CC1.O=C(O)C(F)(F)F, the “Percent Effect” value was 114.5%. In the case of O=C(NCc1ccc(-n2cncn2)nc1)N(CC1CCOC1)C1CC1 (centres undefined), the “Percent Effect” value is reported as 4.835%. In the case of COCCN1CCC(CN(C)c2ncnc3c2c(C)nn3C)C1 (centres undefined), the “Percent Effect” value is reported as -22.39%. Cn1ccc2c(-c3cc(N4CCCCC4)ncn3)ccnc21 was tested, and the “Percent Effect” value was 102.2%. With CC(C)OCCCNC(=O)C1CCC(=O)N(C2CCCC2)C1 (centres undefined) the “Percent Effect” value was 25.57%. In the case of COCCNC(=O)[C@H]1C[C@@H]2CCN(CCc3ccccc3)C[C@H]2O1.O=C(O)C(F)(F)F, the “Percent Effect” value is reported as 28.03%. With Cc1nn(C)c(N(C)C)c1CNCc1cccc(CN(C)C)c1.Cl the “Percent Effect” value was 9.174%. With CC(O)CN1CCC(CN(C)Cc2ccc(C#N)cc2F)CC1 (centres undefined) the “Percent Effect” value was -14.31%. CNS(=O)(=O)c1ccc(CNC(=O)NCC2CCC2)cc1 was tested, and the “Percent Effect” value was -8.591%. With CCc1nccn1CCC(=O)N1CCN(c2ccccc2C)CC1C (centres undefined) the “Percent Effect” value was 0.5766%. Cc1c(NC(=O)c2noc3c2CCCC3)cnn1C was tested, and the “Percent Effect” value was 77.55%. For Cc1cc(CN2CCC(CNC(=O)c3cnc(C)nc3C)C2)[nH]n1 (centres undefined), the “Percent Effect” value was -6.024%. O=C(O)C(F)(F)F.O=C(O)C(F)(F)F.c1cc(CN2CCO[C@H]3[C@H](OCCN4CCCC4)CC[C@@H]32)co1 was tested, and the “Percent Effect” value was 81.09%. With CC1(C)CN(Cc2c[nH]c(CC3CCCC3)n2)CC[C@]1(C)O the “Percent Effect” value was -6.969%. In the case of Cc1ncsc1COC(=O)c1cccc2c1OCCO2, the “Percent Effect” value is reported as 128%. With Cc1noc(C)c1C(=O)N1CCCN(Cc2cscn2)CC1 the “Percent Effect” value was 110.4%. Cc1ccccc1C1CCN(C(=O)CCNS(C)(=O)=O)C1 (centres undefined) was tested, and the “Percent Effect” value was -0.3491%. For COc1cccc(CNC(=O)c2cccnc2SC(C)C)c1, the “Percent Effect” value was 92.51%. For CC(C)[C@H](NS(C)(=O)=O)C(=O)NCc1cc(-c2ccco2)nn1C, the “Percent Effect” value was 131.1%. In the case of COCCN(Cc1ccoc1)C(=O)c1cccnc1SC, the “Percent Effect” value is reported as 9.468%. CC(=O)N1CCN(Cc2ccc(C(F)(F)F)cc2F)CC(O)C1 (centres undefined) was tested, and the “Percent Effect” value was -3.674%. For Cc1nc(C(C)C)ncc1C(=O)N1CCC(c2ccccc2C(=O)O)C1 (centres undefined), the “Percent Effect” value was -21.75%. In the case of Cc1nc(C)c(CNC(=O)NC2CC(C)(C)OC2(C)C)s1 (centres undefined), the “Percent Effect” value is reported as -7.711%. For COC(=O)CN(Cc1ccccc1C)C(=O)CCNC(=O)C(C)(C)C, the “Percent Effect” value was 10.54%. CC(C)(C)CC(=O)N1CC[C@@H]2[C@H](CC1)N(S(C)(=O)=O)CCS2(=O)=O was tested, and the “Percent Effect” value was -4.617%. For Cc1cnccc1CN1C[C@@H](O)[C@H](Oc2ccccc2)C1, the “Percent Effect” value was -5.554%. In the case of N#Cc1cccnc1NCCC1CCN(CC(F)(F)F)CC1, the “Percent Effect” value is reported as -14.98%. For O=C(NCc1cccnc1)NC1CCCN(c2ncccn2)C1 (centres undefined), the “Percent Effect” value was 12.61%. With CCCn1ncc(C2CC(=O)NCc3nc4sc(C)cn4c32)c1C (centres undefined) the “Percent Effect” value was 0.1811%. CC(C)N(Cc1ccccc1)Cc1nnsc1Cl was tested, and the “Percent Effect” value was 2.332%. For COCC(C)(C)NS(=O)(=O)C1CS(=O)(=O)c2ccccc21 (centres undefined), the “Percent Effect” value was 12.05%. For COc1cccc(CNC(CN2CCN(C)CC2)c2ccccc2)c1 (centres undefined), the “Percent Effect” value was -4.654%. With Cc1nc(C)n(CC2CCCN(CCC(=O)NC3CCCC3)C2)n1 (centres undefined) the “Percent Effect” value was 114.2%. Cc1cnn(C2CCCN(C(=O)CCCn3ccnc3C)C2)c1 (centres undefined) was tested, and the “Percent Effect” value was 111.3%. In the case of Cc1ncccc1-c1cc2cccnc2n1CCCNC(=O)C(C)(C)C.Cl, the “Percent Effect” value is reported as 83.99%. In the case of O=C(c1ccco1)N1CC[C@H]2[C@H]1CCN2S(=O)(=O)C1CC1, the “Percent Effect” value is reported as -8.248%. O=C(O)C(F)(F)F.O=C([C@H]1CN(CCc2ccccc2)C[C@H]2OCC[C@@H]12)N1CCCO1 was tested, and the “Percent Effect” value was -7.584%. In the case of CNCc1cn(C2CCN(C(=O)NCc3ccco3)CC2)nn1, the “Percent Effect” value is reported as 17.43%. In the case of O=C(c1ccnnc1)N1C[C@@H](OCC2CCOCC2)[C@H]2OCCC[C@H]21, the “Percent Effect” value is reported as -2.354%. N#Cc1cccnc1N1CCCN(C(=O)CCn2cccn2)CC1 was tested, and the “Percent Effect” value was 107%. For CCNC(=O)C1CCN(Cn2nc(-c3ccc(F)cc3)oc2=O)CC1, the “Percent Effect” value was 109.5%. For CC(=O)N1N=C(c2ccco2)OC1C(=O)N(CC(C)C)CC(C)C (centres undefined), the “Percent Effect” value was 91.49%. CCn1cnnc1CNC(=O)N1CCN(c2nccs2)CC1 was tested, and the “Percent Effect” value was 84.21%. With O=C(COCc1nc(-c2ccncc2)no1)N1CCCCCC1 the “Percent Effect” value was -13.27%. For CN(C)CCn1c2c(ccc1=O)CCN(C(=O)c1cccs1)CC2.O=C(O)C(F)(F)F, the “Percent Effect” value was 111.2%. With Cc1[nH]ccc1C(=O)NC1CCC(N2C(=O)CCC2=O)CC1 (centres undefined) the “Percent Effect” value was -10.09%. CN(Cc1ncc(C(C)(C)C)o1)C1CCCN(c2cccnn2)C1 (centres undefined) was tested, and the “Percent Effect” value was -2.807%. For O=C(NCCNc1ncccn1)C1CCCC1, the “Percent Effect” value was 120%. For Cc1ccccc1CN(C)C(=O)CN1CCCC(Cn2cncn2)C1 (centres undefined), the “Percent Effect” value was 113.1%. In the case of Cc1cc(-c2cnn(CCNC(=O)Cc3ccccn3)c2C2CC2)on1, the “Percent Effect” value is reported as 116.9%. In the case of Cn1cc(CNc2ccc(CCN3CCC(C(N)=O)CC3)cc2)cn1, the “Percent Effect” value is reported as -15.36%. CN(Cc1ccco1)C(=O)CN1CCCC1c1cccs1 (centres undefined) was tested, and the “Percent Effect” value was -12.25%. With Cc1nc(CN2CCCC(c3cc(C(N)=O)[nH]n3)C2)oc1C (centres undefined) the “Percent Effect” value was 110.2%. For CC(C)(CO)CNC(=O)c1ccnn1-c1ccc2ccccn12, the “Percent Effect” value was -11.35%. CN1CCCC1c1cccc(Cc2ccccc2F)n1 (centres undefined) was tested, and the “Percent Effect” value was -8.343%. For COCC(C)Nc1ccc(-c2nc(Cc3ccc(F)cc3)no2)cn1 (centres undefined), the “Percent Effect” value was -40.71%. In the case of c1cnc2[nH]c(C3CCCC3)c(CN3CCCCC3)c2c1, the “Percent Effect” value is reported as 61.56%. With CC(=O)N1CCCN(C(=O)NCc2ccccn2)CC1 the “Percent Effect” value was -1.258%. For O=C(c1cccnc1OCC(F)(F)F)N1CCCn2ncnc21, the “Percent Effect” value was -8.478%. For O=C(N1CCCCC1)N1CCN(c2ccc(Cl)nn2)C(=O)C1, the “Percent Effect” value was 123%. In the case of CNS(=O)(=O)c1ccc(CNC(=O)c2ccccn2)cc1, the “Percent Effect” value is reported as 0.2857%. For O=C(Cc1cccs1)NCCNc1nccc(C(F)(F)F)n1, the “Percent Effect” value was -1.179%. CC(NC(=O)c1cccc(CN2CCN(C)CC2)c1)c1nccs1 (centres undefined) was tested, and the “Percent Effect” value was 12.68%. In the case of CCc1csc(CNC2CCN(Cc3ccccc3)C2)n1 (centres undefined), the “Percent Effect” value is reported as -41.87%. With CCOC(=O)CN1CCC2(CC1)CC(NC(=O)c1ccccn1)CO2 (centres undefined) the “Percent Effect” value was -1.011%. COc1cccc(CNC(=O)N2CCCC(Cn3cc(CN)nn3)C2)c1 (centres undefined) was tested, and the “Percent Effect” value was -31.64%. With Cc1cc(Br)ccc1NCC(=O)Nc1cc(C(C)(C)C)no1 the “Percent Effect” value was -8.877%. With CCC(=O)N1CCCCC1c1nc(N(C)C)ncc1-c1cc(C)no1 (centres undefined) the “Percent Effect” value was 127.9%. COCCOC1CCN(C(C(=O)O)c2ccc(OC)c(F)c2)CC1 (centres undefined) was tested, and the “Percent Effect” value was 107.6%. For COc1cccc(C(=O)N(C)Cc2ncc(C)c(OC)c2C)c1OC, the “Percent Effect” value was -3.642%. For CC(=O)NS(=O)(=O)c1ccc2c(c1)N(C)CCC2, the “Percent Effect” value was -0.0475%. Cc1cc(CN(Cc2ccccc2)CC(O)c2cccs2)on1 (centres undefined) was tested, and the “Percent Effect” value was -11.7%. In the case of CC(C)COC(C)C(=O)NCc1ccc(N(C)C)cc1 (centres undefined), the “Percent Effect” value is reported as -1.344%. For COCC1Cn2nnc(-c3cnn(C)c3)c2CN1Cc1ccc(C)o1 (centres undefined), the “Percent Effect” value was 87.7%. In the case of CCn1nc(C)cc1C(=O)N1CC[C@H](OC)[C@H]2CN(CC3CC3)C[C@H]21.O=C(O)C(F)(F)F, the “Percent Effect” value is reported as 3.94%. N#CCCN(Cc1ccco1)C(=O)COC1CCCCC1 was tested, and the “Percent Effect” value was 5.394%. With Cc1cnc(CN(C)C2CCCN(c3cccnn3)C2)cn1 (centres undefined) the “Percent Effect” value was 107%. Cc1csc(NC(=O)c2cccnc2N2CCOCC2)n1 was tested, and the “Percent Effect” value was -18.32%. With N#Cc1cccc(N2CCCC3(C2)CN(c2nncs2)CCO3)c1 (centres undefined) the “Percent Effect” value was -22.42%. For CCC[C@H]1CN(CCCO)C[C@@H]1NC(=O)Cn1cc(C)cn1, the “Percent Effect” value was -8.445%. CO[C@H]1CN(C(C)C)C[C@@H]1NC(=O)c1cc(-c2ccccc2O)n[nH]1 was tested, and the “Percent Effect” value was 3.341%. CCCn1cnc(S(=O)(=O)Nc2cccnc2-n2cccn2)c1 was tested, and the “Percent Effect” value was 0.1975%. CC(C)(NCc1cccc(C(N)=O)c1)c1ccc2c(c1)OCO2 was tested, and the “Percent Effect” value was 2.76%. CC(=O)c1ccc(N2CCC(CO)(CCOc3ccccc3)CC2)nc1 was tested, and the “Percent Effect” value was -10.96%. With CC(=O)N1CCC2(CC1)C(=O)N(C)c1c(F)cccc12 the “Percent Effect” value was 2.868%. CC1(C)CNC(=O)c2nc(C3CCN(C(=O)C4CC4)CC3)[nH]c2C1 was tested, and the “Percent Effect” value was -1.461%.
